Data reported in the supplement of paper PMC6555819.

system: PXR:RXRa (NR concentration 270 nM, RXRa partner concentration 90 nM); assay: PBM binding z-score (relative to random genomic background probes); higher = stronger binding; sequences stand for … in GC…GCGATTGACAGCGTAGAATGAAGG
Method in brief: (§1)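 Probes were double-stranded and carried 34-nt variable regions with direct-repeat seeds, single-nucleotide variants, half-site ablations and random human genomic background sequences, printed on custom Agilent 4×180K protein-binding microarrays. Arrays were incubated 1 h with ligand-free nuclear receptor dimers in PBS pH 7.4, 2% milk, 0.02% Triton X-100, 1 mM DTT, 0.2 mg/mL BSA and 0.4 mg/ml salmon testes DNA. Antibodies against each partner (one per run) detected binding, and scanned fluorescence was regression-normalized. Binding z-scores use the random background probes as reference.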

Sequence	PBM binding z-score
ACAGACAGGTGATAAAGGTAACTCAGGCTATCAT	-0.0528
CCTACTGGGTCATCAGGTCATTGATATCAACGTT	3.76
TCATCTAGGTAAAAGGTGAAAGTCGGTGTGGTAA	1.53
CAGCCTAGGTCAGGCCCAGTATAGGAGGAACGTT	-0.0342
AATACAGGGTCATCGTAAGCCAGAGTACGCACAG	4.05
CCTACTGGGCCACGAACGGTCATTGATTCAGTGA	-0.201
GCGACTTGGGCAAAGCAGGTTACCATAAGGTTGG	-0.189
TCTAGTAGGTTAGTCGGGGCATTCAGCCAACATA	0.733
AGAACGAGGGCACGCTCAGTTGATAGCAGAGTAG	0.642
CGTACTAGGTCATTGACAGGACAGTGAATAGTAA	1.64
ATCGAAAGGTCGAGGTGAGCATAGAGAAAGGGAA	2.2
TCATATAGGTAAAGGTGCAAGTCGAACGATATGA	0.241
TCTAGTTGGTCACGGAGGTCACTCACGACGGGTA	3.9
GCGACTGGGGCATAAGCAGGTTACCATAACTTAA	0.0393
AATACAGGCTCATCGTAGGCCAGAGTACGCACAG	-0.568
CGTACAAGGTCAGCAGGTCAGTGAAAGCGACGTG	3.82
ACAGACAGGTGAGTGAAGGGAACTCAGCTGGACG	-0.572
CCTACTGGGCCAAAAAGGTCCTTGATGCCGATAA	-0.29

system: PXR homodimer (NR concentration 270 nM); assay: as above
Method in brief: as §1

Sequence	PBM binding z-score
ATCTCTAGGTGAAGTTCAGTGAAAGATCGATAGA	0.828
CCGACTGGGGCAGAAAGTTTACCATACCATCCGG	0.645
ACAGACAGGTGATGAAGGTAACTAAGGCTATCAT	0.104
GCATGTAGATCAAGGTTAAGAAAGACTAAGCTAA	-0.179
TCTTGTAGATCAACAGGAGGTCAAGAAAGATCGA	0.715
CTTGCTAGGTCAATGGTCAGCTAAAGCAGCTCGC	-0.623
TCGAGTAGGTTCGTCGGGGCATTCAGCCAACATA	-0.361
ATCTCTGGGTAACAAGTTCAGTGAAAGAGAGGAC	1.92
TAGCCCAGGTCAGATCGGGCCAGTATACGCTATA	-0.562
TGTCAAAGTTCAATGGTAACGTAAGTATCCACAC	2.86
CGAACGAGGGCATGAGTTGATAGCAAATGCCGAT	-0.209
CGTCCAAGGTCATAGGAGGTCAGGGAAGACAGAT	3.35
GCTGCTTGGTCAACTGATGGTCAGCTAAAGCTCG	-0.859
ATCTCTAGGAAACCAAGTTCAGTGAATGCCGAAC	1.48
CCTGCTAGGTCATGGTCATCTAATCTACAGTATG	-0.321
TAGCCTATGTCATTGGGCCAGTATAGTACGCATC	-0.118
CGAACTAGGTCAGAACAGGACACTGAAGGATGAT	-0.0376
GCTCGGAGGACAAGGTCAGATCTTTGTCCGTAGA	-0.322
AGAATGAGGTTATTACGATCAGGGAATTGCGGTC	0.487
TCATATACGTAAAAGGTGAAAGTCGGTGTGGTAA	0.642

Sequence	PBM binding z-score
CCTAGTGGGCCACGAAAGGTCATTGATTCAGTGA	1.17
TCTTGTAGTTCAATAGAGGTTAAGAAAGTGCGCT	1.73
ACAGACAGGTGATAAAGGTAACTCAGGCTATCAT	0.0239
CCTACTGGGTCATCAGGTCATTGATATCAACGTT	0.934
TCATCTAGGTAAAAGGTGAAAGTCGGTGTGGTAA	0.241
CAGCCTAGGTCAGGCCCAGTATAGGAGGAACGTT	-0.609
AATACAGGGTCATCGTAAGCCAGAGTACGCACAG	1
CCTACTGGGCCACGAACGGTCATTGATTCAGTGA	-0.435
GCGACTTGGGCAAAGCAGGTTACCATAAGGTTGG	-0.923
TCTAGTAGGTTAGTCGGGGCATTCAGCCAACATA	0.807
AGAACGAGGGCACGCTCAGTTGATAGCAGAGTAG	0.028
CGTACTAGGTCATTGACAGGACAGTGAATAGTAA	0.269
ATCGAAAGGTCGAGGTGAGCATAGAGAAAGGGAA	-0.0822
TCATATAGGTAAAGGTGCAAGTCGAACGATATGA	0.116
TCTAGTTGGTCACGGAGGTCACTCACGACGGGTA	1.36
GCGACTGGGGCATAAGCAGGTTACCATAACTTAA	-0.431
AATACAGGCTCATCGTAGGCCAGAGTACGCACAG	-0.37
CGTACAAGGTCAGCAGGTCAGTGAAAGCGACGTG	0.382
ACAGACAGGTGAGTGAAGGGAACTCAGCTGGACG	-0.37
CCTACTGGGCCAAAAAGGTCCTTGATGCCGATAA	-0.721

system: RARa:RXR (NR concentration 270 nM, RXRa partner concentration 90 nM); assay: as above
Method in brief: as §1

Sequence	PBM binding z-score
ATCTCTAGGTGAAGTTCAGTGAAAGATCGATAGA	0.684
CCGACTGGGGCAGAAAGTTTACCATACCATCCGG	-0.677
ACAGACAGGTGATGAAGGTAACTAAGGCTATCAT	0.191
GCATGTAGATCAAGGTTAAGAAAGACTAAGCTAA	0.536
TCTTGTAGATCAACAGGAGGTCAAGAAAGATCGA	4.01
CTTGCTAGGTCAATGGTCAGCTAAAGCAGCTCGC	1.83
TCGAGTAGGTTCGTCGGGGCATTCAGCCAACATA	0.296
ATCTCTGGGTAACAAGTTCAGTGAAAGAGAGGAC	0.922
TAGCCCAGGTCAGATCGGGCCAGTATACGCTATA	1.11
TGTCAAAGTTCAATGGTAACGTAAGTATCCACAC	2.38
CGAACGAGGGCATGAGTTGATAGCAAATGCCGAT	0.5
CGTCCAAGGTCATAGGAGGTCAGGGAAGACAGAT	6.79
GCTGCTTGGTCAACTGATGGTCAGCTAAAGCTCG	-0.138
ATCTCTAGGAAACCAAGTTCAGTGAATGCCGAAC	0.595
CCTGCTAGGTCATGGTCATCTAATCTACAGTATG	2.23
TAGCCTATGTCATTGGGCCAGTATAGTACGCATC	-0.0244
CGAACTAGGTCAGAACAGGACACTGAAGGATGAT	1.24
GCTCGGAGGACAAGGTCAGATCTTTGTCCGTAGA	2.22
AGAATGAGGTTATTACGATCAGGGAATTGCGGTC	1.78
TCATATACGTAAAAGGTGAAAGTCGGTGTGGTAA	1.89

Sequence	PBM binding z-score
CCTAGTGGGCCACGAAAGGTCATTGATTCAGTGA	5.06
TCTTGTAGTTCAATAGAGGTTAAGAAAGTGCGCT	2.4
ACAGACAGGTGATAAAGGTAACTCAGGCTATCAT	0.267
CCTACTGGGTCATCAGGTCATTGATATCAACGTT	4.74
TCATCTAGGTAAAAGGTGAAAGTCGGTGTGGTAA	2.8
CAGCCTAGGTCAGGCCCAGTATAGGAGGAACGTT	0.588
AATACAGGGTCATCGTAAGCCAGAGTACGCACAG	4.6
CCTACTGGGCCACGAACGGTCATTGATTCAGTGA	0.0689
GCGACTTGGGCAAAGCAGGTTACCATAAGGTTGG	0.287
TCTAGTAGGTTAGTCGGGGCATTCAGCCAACATA	0.939
AGAACGAGGGCACGCTCAGTTGATAGCAGAGTAG	0.591
CGTACTAGGTCATTGACAGGACAGTGAATAGTAA	2.54
ATCGAAAGGTCGAGGTGAGCATAGAGAAAGGGAA	3.17
TCATATAGGTAAAGGTGCAAGTCGAACGATATGA	0.949
TCTAGTTGGTCACGGAGGTCACTCACGACGGGTA	3.6
GCGACTGGGGCATAAGCAGGTTACCATAACTTAA	0.498
AATACAGGCTCATCGTAGGCCAGAGTACGCACAG	-0.622
CGTACAAGGTCAGCAGGTCAGTGAAAGCGACGTG	5.17
ACAGACAGGTGAGTGAAGGGAACTCAGCTGGACG	-0.456
CCTACTGGGCCAAAAAGGTCCTTGATGCCGATAA	-0.161
